Bioassay records deposited in PubChem BioAssay by several laboratories.
CYP2C9 inh: blocks human cytochrome P450 2C9. P11712. CYP2C9 Supersomes, luciferin-H conversion, luminescence. inhibition, % at 5 µM. 96,000 tested, 20% active;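 active = blocking of liver enzyme CYP2C9 beyond about 50% at 5 µM, limit read from the data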
Target sequence (P11712 whole entry, looked up): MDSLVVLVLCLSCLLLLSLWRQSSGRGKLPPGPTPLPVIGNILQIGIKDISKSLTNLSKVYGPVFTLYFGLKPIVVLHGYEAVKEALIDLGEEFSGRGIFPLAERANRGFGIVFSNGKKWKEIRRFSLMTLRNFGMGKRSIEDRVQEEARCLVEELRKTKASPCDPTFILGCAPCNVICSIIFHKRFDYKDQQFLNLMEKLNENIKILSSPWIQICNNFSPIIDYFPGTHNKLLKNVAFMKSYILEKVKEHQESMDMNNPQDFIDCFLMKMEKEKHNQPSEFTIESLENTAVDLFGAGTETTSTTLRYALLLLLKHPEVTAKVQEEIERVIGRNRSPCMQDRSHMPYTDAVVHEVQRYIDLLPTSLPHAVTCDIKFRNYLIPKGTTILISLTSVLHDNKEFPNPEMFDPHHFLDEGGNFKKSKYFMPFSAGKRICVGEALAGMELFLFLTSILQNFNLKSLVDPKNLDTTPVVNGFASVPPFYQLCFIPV
CYP2C19 activ: cytochrome P450 2C19 (human) activation; recombinant CYP2C19, luciferin-H EGE luminescence; active compounds read high; 0 = fully inhibited enzyme, 1 = untreated enzyme; activation factor at 5 µM; 96,000 tested, under 10 active;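 active = activation factor of at least 2 at 5 µM in the primary screen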;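 note: 0 = wells with 2.5 mM tranylcypromine and 1 = vehicle-only wells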
CYP2C19 inhib: human CYP2C19 inhibition; AID 778; CYP2C19 Supersomes, luciferin-H EGE luminescence, 30 min; 96,000 tested, 21% active; inhibition, % at 5 µM; P33261;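 active = CYP2C19 inhibition above a set limit at 5 µM in the primary screen, cut at about 50% in these data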;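 note: plate controls were negative control wells for no effect and 2.5 mM tranylcypromine positive control for full effect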
CYP2C9 act: CYP2C9 (human) activation. P11712. recombinant CYP2C9, luciferin-H conversion, luminescence; active compounds read high; factor 1 = untreated enzyme, 0 = blocked. activation factor at 5 µM. 96,000 tested, 1.4% active;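 active = activation factor of 2 or more for CYP2C9 at a 5 µM dose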;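 note: 0 = sulfaphenazole-blocked wells and 1 = vehicle-only wells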
Cav3 T inh: inhibitors of human Cav3.2 T-type calcium channel; AID 449739; Cav3.2-expressing cells, Fluo-4 calcium fluorescence FDSS; active compounds read low; B-score at 10 µM; 100,000 tested, 4% active; O95180;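 active = single-dose well whose peak fluorescence ratio is a statistical outlier from its plate by either plate-standardised score or position-corrected B-score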
The depositor's hits bear a star; / = not tested or not shown. Hits are enriched below; roughly 27% of the tested compounds scored in any of these assays.

SMILES | CYP2C9 inh | CYP2C19 activ | CYP2C19 inhib | CYP2C9 act | Cav3 T inh
O=C(Cc1ccc(-c2ccccc2)cc1)N1CCOCC1 | 65* | 0.3 | 74* | 0.3 | 0.53
Cc1ccc(-c2nc(-c3cccnc3)no2)c(C)c1 | 14 | 0.5 | 52* | 0.9 | 1
COc1ccc(Cl)cc1Nc1nc(-c2sc(NC(=O)C(C)(C)C)nc2C)cs1 | 30 | 1 | 2 | 0.7 | -0.28
COc1ccc(N(CC(=O)NC(C)C)S(=O)(=O)c2ccc(NC(C)=O)cc2)cc1 | 93* | 0.1 | 88* | 0.1 | 0.64
Clc1ccc(CSc2nnc(-c3sccc3-n3cccc3)o2)cc1 | 46 | 0.7 | 34 | 0.5 | -1
CC1=C(C#N)CCC(=O)N1Cc1ccc(C)cc1 | 18 | 0.4 | 61* | 0.8 | 0.011
CSc1ncc(Cl)c(C(=O)Nc2ccc(S(=O)(=O)N3CCOCC3)cc2)n1 | 6 | 1 | -1 | 0.9 | 0.45
O=C(COc1ccc(Cl)cc1Cl)NCc1ccncc1 | 95* | 0 | 100* | 0 | 1.2
CCOC(=O)N1CCN(C(=O)c2ccc(CN(c3ccccc3)S(C)(=O)=O)cc2)CC1 | 54* | 0.8 | 24 | 0.5 | 1.1
Cc1cc(Cl)ccc1OCC(=O)NCCOc1nc(N2CCCCC2)nc(N2CCOCC2)n1 | 24 | 0.9 | 9 | 0.8 | /
CCNC(=O)CSc1nc2cc(OC)c(OC)cc2c(=O)n1CCC1=CCCCC1 | 52* | 0.5 | 52* | 0.5 | /
CN(C)c1ccnc(-n2cccc2/C=N/OCc2cccc(F)c2)c1C#N | 46 | 0 | 97* | 0.5 | 0.24
O=C(CSc1nnc(-c2ccco2)o1)N1c2ccccc2CCc2ccccc21 | 97* | 0.1 | 89* | 0 | -1.2
COc1ccccc1-c1noc(CCC(=O)Nc2ccccc2Cl)n1 | 33 | 0.2 | 79* | 0.7 | -0.16
CC1Cc2ccccc2N1C(=O)COC(=O)CNC(=O)c1ccc(Br)o1 (stereo not drawn) | 51* | 0.3 | 66* | 0.5 | -1.4
O=C(NC1CCN(C(=S)NCc2ccco2)CC1)NC12CC3CC(CC(C3)C1)C2 | 2 | 0.8 | 18 | 1 | -3.8*
Cc1c(NC(=O)CSc2nc3ccccc3s2)c(=O)n(-c2ccccc2)n1C | 2 | 0.9 | 9 | 1 | 0.44
COC(=O)C1=C(C)N(C)C(=O)NC1c1cc(Cl)cc(Cl)c1OC (stereo not drawn) | 31 | 0.6 | 40 | 0.7 | -0.66
CC1CC(=O)C2=C(C1)Nc1ccccc1N(C(=O)COc1ccccc1)C2c1ccco1 (stereo not drawn) | 48 | 0.4 | 56* | 0.5 | /
c1ccc(Cn2nnc3c(N4CCOCC4)ncnc32)cc1 | 13 | 0.2 | 76* | 0.9 | 0.97
CCn1nnc(NC(=O)c2sc3ccccc3c2Cl)n1 | / | / | / | / | 0.52
CC(=O)Oc1ccccc1C(=O)Nc1ccccc1 | / | / | / | / | -0.59
COCCSc1ccccc1C(=O)N1CCOCC1 | 5 | 1.1 | -13 | 1 | 1.4
CCc1ccc(CNC(=O)CN2C(=O)COc3ccccc32)cc1 | -62 | 0.3 | 72* | 1.6 | -0.62
CCn1c(SCC(=O)NC2CCCCC2)nc2c(c1=O)SC(C)C2 (stereo not drawn) | -4 | 0.9 | 10 | 1 | /
SMILES | CYP2C9 inh | CYP2C19 activ | CYP2C19 inhib | CYP2C9 act | Cav3 T inh
O=C(NCCCN1CCCC1=O)c1cncc(Br)c1 | -8 | 1.1 | -13 | 1.1 | 0.17
CC(=O)Nc1ccc(OCC(O)CN2CCN(c3ccc(C)c(Cl)c3)CC2)cc1 (stereo not drawn) | 73* | 0.3 | 68* | 0.3 | -0.07
COc1ccc(-c2csc(NC(CO)c3nc4ccccc4n3CCOCCO)n2)cc1 (stereo not drawn) | / | / | / | / | 0.49
CNC(=O)C1CC(=O)N(c2ccc(C)cc2)C1 (stereo not drawn) | 2 | 0.7 | 30 | 1 | -3.8*
CCOc1ccc(C2NC(=O)c3n[nH]c(C)c32)cc1 (stereo not drawn) | -8 | 0.3 | 69* | 1.1 | /
O=C(CSc1nnc(COc2ccccc2)n1-c1ccccc1)c1cccs1 | 97* | 0 | 98* | 0 | -6.9*
Cc1ccc(-c2c(C#N)c(N)n3c(nc4ccccc43)c2C#N)cc1 | 64* | 0.9 | 12 | 0.4 | 0.51
Nc1cccc(-n2nncc2-c2ccccc2)c1 | 0 | 0.7 | 31 | 1 | 0.51
CC(C)(C)c1ccc(C(=O)CC(=O)c2cc(Cl)ccc2O)cc1 | 60* | 0.4 | 57* | 0.4 | -1.1
COc1ccccc1CN1[C@@H](CC(C)=O)c2cc(C(F)(F)F)ccc2S1(=O)=O | / | / | / | / | -0.0045
CCOC(=O)Cc1csc(NC(NC(=O)CC)(C(F)(F)F)C(F)(F)F)n1 | -2 | 1 | -4 | 1 | -0.98
CCn1c(SCC(=O)N(Cc2ccccc2)C2CCS(=O)(=O)C2)nc2ccccc2c1=O (stereo not drawn) | 95* | 0.2 | 81* | 0 | -0.49
COc1ccc(C(=O)CSc2nc3ccccc3n2CC(=O)c2ccccc2)cc1 | 76* | 0.5 | 54* | 0.2 | -3.1
COc1ccc(NC(=S)NC(NC(=O)c2cccc(C)c2)C(Cl)(Cl)Cl)c([N+](=O)[O-])c1 (stereo not drawn) | / | / | / | / | -6.7*
O=C(Cc1coc2ccc3ccccc3c12)N1CCc2ccccc21 | -57 | 1 | 1 | 1.6 | -2
Cc1cc(C)nc(NS(=O)(=O)c2ccc(NC(=O)CCCN3C(=O)c4ccccc4C3=O)cc2)n1 | 33 | 0.7 | 28 | 0.7 | -0.97
Cc1onc(-c2ccccc2Cl)c1C(=O)Nc1ccc2c(c1)OCO2 | 53* | 0.3 | 71* | 0.5 | -0.17
CCCCNS(=O)(=O)C1CCS(=O)(=O)C1 (stereo not drawn) | 7 | 1.1 | -6 | 0.9 | -0.13
COc1ccc(S(=O)(=O)NCc2ccc(C(=O)N3CCN(c4ccccn4)CC3)cc2)cc1 | 44 | 0.8 | 20 | 0.6 | 0.012
CCOC(=O)c1cnn(CCOC(=O)c2cccs2)c1NC(=O)c1cccs1 | 86* | 0.2 | 75* | 0.1 | -0.13
N#Cc1ccccc1OCC(=O)Nc1c(C(=O)C2CC2)oc2ccccc12 | 38 | 0.8 | 23 | 0.6 | 0.47
CC12CCC(C(=O)NCc3ccc4c(c3)OCO4)(OC1=O)C2(C)C (stereo not drawn) | 18 | 0.4 | 56* | 0.8 | 0.63
C/C=C/C(=O)N(CC)c1ccccc1C | / | / | / | / | 1
O=C(CC(c1ccco1)C1CCCCC1=O)c1ccco1 (stereo not drawn) | 55* | 0.5 | 53* | 0.4 | -0.26
CCCCN(C)CCNC(=O)c1ccc2c(c1)NC(=O)C(N1CCCCC1)S2 (stereo not drawn) | 5 | 1.1 | -9 | 0.9 | -1.2
SMILES | CYP2C9 inh | CYP2C19 activ | CYP2C19 inhib | CYP2C9 act | Cav3 T inh
C[C@@H]1NC(=O)c2cc([N+](=O)[O-])cc(I)c2OCC[C@@H](C(=O)NC(CC(=O)O)C(N)=O)NC(=O)[C@H](CCC(=O)O)NC1=O (stereo partly drawn) | / | / | / | / | -0.026
CSc1nc(-c2ccc(Cl)cc2)nn1S(=O)(=O)c1ccc(Cl)cc1 | / | / | / | / | 0.29
CS(=O)(=O)N1CCCC(c2nc(-c3ccc(S(=O)(=O)NCc4ccccc4)cc3)no2)C1 (stereo not drawn) | 18 | 0.8 | 17 | 0.8 | 0.66
Cc1ccc(S(=O)(=O)N(C#N)c2nc(C)cc(C)n2)cc1 | 1 | 1 | -4 | 1 | -0.029
Cn1c(=O)c2c(ncn2CC(=O)N2CCN(c3cccc(Cl)c3)CC2)n(C)c1=O | 11 | 0.9 | 9 | 0.9 | 2.8
Cc1noc(C)c1CSc1nc2ccccc2[nH]1 | 26 | 0.6 | 37 | 0.7 | /
